PubChem BioAssay AID493067 (National Center for Advancing Translational Sciences (NCATS), 2011)
Results filed as inconclusive are left out. Calls of active or inactive are those of the source. The call rests on the fitted dose curve; in most records, active means well fitted activation curve with a large enough effect; inconclusive means small, poorly fitted or top-dose-only effect; inactive means flat fitted curve, though single readings scatter.

Assay: Confirmation Concentration-Response Assay for qHTS Assay for Epigenetic Modulators
Details: murine C127i LDR cells, GFP reporter derepression, 30 h; series mostly up to 46.1 µM
Source text: NIH Molecular Libraries Screening Centers Network [MLSCN] NIH Chemical Genomics Center [NCGC] MLSCN Grant: 1 X01 MH079860-01 Assay Provider: Elisabeth D. Martinez, University of Texas SW Medical Center NCGC Assay Overview: This assay, used for the primary screen, was employed here to confirm actives identified from the Locus Derepression (LDR) assay (PubChem AID 1865). The LDR assay detects the derepression of a GFP reporter that is stably integrated in a region of the genome of murine c127i mammary cells that is presumably silenced. Compounds that derepress or induce this reporter locus are identified by enumerating GFP positive cells using an Acumen Explorer Ex3 (TTP Labtech) laser-scanning microplate cytometer.
NCGC Assay Protocol Summary: Three hundred LDR cells in 5 uL per well were dispensed into black, clear-bottom 1536-well plates. Twenty-three nL compound was transferred to the assay plate and cells were incubated 30 hours at 37 C. Medium was removed, cells were washed two times with PBS, and GFP-positive cells were enumerated as fluorescent objects between the sizes of 20 to 120 um width and depth using an Acumen Explorer Ex3 (TTP Labtech) laser-scanning microplate cytometer. For further details, see Johnson, RL, Huang, W, Jadhav, A, Austin, CP, Inglese, J, Martinez, ED (2008). A quantitative high-throughput screen identifies potential epigenetic modulators of gene expression. Anal Biochem 375: 237-48.

SMILES | Potency
CC1=C/C(=N\NC(=S)Nc2cccnc2)CC(C)(C)C1 | 3.16 µM (active)
CN(c1ccccc1)S(=O)(=O)c1nnc(NC(=O)c2ccccc2)s1 | inactive
CCN(CC)c1ccc2c(c1)oc(=O)c1c(Cl)cc(=O)oc12 | 3.98 µM (active)
Cc1cc(N2CCN(c3ccc([N+](=O)[O-])c4cccnc34)CC2)c2ccccc2n1 | 12.6 µM (active)
N#Cc1sc2nc(-c3ccccc3)cc(C(F)(F)F)c2c1N | 15.8 µM (active)
CC(=O)[C@H](CC(C)C)NC(=O)[C@@H](CC(C)C)NC(=O)[C@H](CC(C)C)NC(=O)OCc1ccccc1 | 3.98 µM (active)
CCc1nnc(NC(=O)c2cccc(C(=O)Nc3nnc(CC)s3)n2)s1 | 7.94 µM (active)
Cc1ccc(/C=[N+](\[O-])c2ccc(N(C)C)cc2)c2nsnc12 | inactive
O=C(O)CCCCCN1C(=O)/C(=C\c2ccc(-c3ccc(Cl)cc3)o2)SC1=S | 7.94 µM (active)
S=C(Nc1ccccc1)c1ccccn1 | 15.8 µM (active)
COc1ccc2c(C)nc(Nc3nc(-c4ccccc4)cc(=O)[nH]3)nc2c1 | 4.47 µM (active)
N#CC1=C(N)n2c(s/c(=C\c3cccs3)c2=O)=C(C#N)C1c1cccs1 (stereo not drawn) | 15.8 µM (active)
Oc1ccc(Br)cc1C=Nc1ccc2c3c(cccc13)CC2 | inactive
O=C(CSc1cccc[n+]1[O-])c1ccccc1Br | 25.1 µM (active)
COc1cccc(/C=N/Nc2nc(Nc3ccccc3)nc(-n3nc(C)cc3C)n2)c1O | 3.98 µM (active)
COCCNC(=S)N/N=C(\C)c1ccccc1O | 6.31 µM (active)
Cc1nc(CSc2nsc(/C=C/N(C)C)c2C#N)cs1 | inactive
CCc1ccc(NC(=O)C2CCC(CNS(=O)(=O)c3ccc4c(c3)CC(C)N4C(C)=O)CC2)cc1 (stereo not drawn) | inactive
Cc1cccn2c(=O)c(/C=C3\SC(=S)N(CC(C)C)C3=O)c(NCCCOC(C)C)nc12 | 3.55 µM (active)
CCOC(=O)c1cc2c(=O)n3ccccc3nc2n(Cc2ccco2)c1=NC(=O)c1ccc(Br)cc1 | 15.8 µM (active)
CCOn1c(=O)c[n+]([O-])c2ccccc21 | inactive
CCOc1ccc(NC(=O)c2nc(S(=O)(=O)Cc3ccccc3F)ncc2Cl)cc1 | inactive
CN(C)S(=O)(=O)c1ccc2c(c1)/C(=C/c1cc3c([nH]1)CCCC3)C(=O)N2 | 14.1 µM (active)
